# Bioassay records deposited in PubChem BioAssay by several laboratories.
# This is a sample that favours compounds with a hit; in the whole collection about 1.5% have one here.
# NRP1-CendR mod = NRP-1/CendR interaction modulation; inhibition, % at 25 µM; hit rate 0.85% among 360,000; O14786; AID 602438; FAM-RPARPAR peptide binding to NRP-1, fluorescence polarization;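 active = inhibition or corrected inhibition above about 18%, plus a signal ratio from 0.5 to 1.5, limit read from the data, passing the limit was not always enough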
# N-glyco inh = blocks N-linked glycosylation in D54 reporter cells; reporter increase, % at 12.5 µM; hit rate 0.23% among 360,000; AID 588692; D54 ERlucT glycosylation luciferase reporter, 24 h; percent of 100 nM tunicamycin response;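 active = mean luciferase reporter signal, scaled so untreated is 0 and the glycosylation-blocking control 100, at or above a set limit in every replicate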;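 also: luciferase carries N-glycosylation sites so blocking glycosylation raises the light; 0% = median of neutral control wells and 100% = median of 100 nM tunicamycin wells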
# RAD52 anneal inh = RAD52 (human) annealing inhibition. AID 651710. recombinant RAD52 DNA annealing, FRET fluorescence. hit rate 0.46% among 360,000. inhibition, % at 18.7 µM. P43351;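 active = every replicate showing at least 50% inhibition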
# Target sequence (P43351 whole entry, looked up): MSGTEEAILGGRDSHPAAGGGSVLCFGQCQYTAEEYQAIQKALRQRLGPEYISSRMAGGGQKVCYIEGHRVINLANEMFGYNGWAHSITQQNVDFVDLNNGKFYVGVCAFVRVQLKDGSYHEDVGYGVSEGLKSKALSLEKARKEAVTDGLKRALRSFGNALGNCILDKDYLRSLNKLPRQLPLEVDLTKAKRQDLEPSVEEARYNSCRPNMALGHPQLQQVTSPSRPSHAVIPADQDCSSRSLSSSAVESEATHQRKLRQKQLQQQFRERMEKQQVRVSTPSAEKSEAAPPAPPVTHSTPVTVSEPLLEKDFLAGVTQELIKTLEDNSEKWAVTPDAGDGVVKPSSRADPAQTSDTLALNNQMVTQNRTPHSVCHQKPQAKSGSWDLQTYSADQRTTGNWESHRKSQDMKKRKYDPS
# FID counter = displaces DNA intercalator in HCV helicase counter-screen | DNA fluorescent intercalator displacement, fluorescence | inhibition, % at 7.9 µM | hit rate 0.17% among 290,000 | AID 1845; in the data active = inhibition above about 37%;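 also: 0% = vehicle and 100% = reference compound; higher means more ethidium bromide displaced from hairpin DNA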
# miR-122 sensor = blocks miR-122 activity in Huh7 sensor cells; activation (reporter increase), % at 12.5 µM; Huh7 miR-122 Renilla luciferase sensor, 48 h; neutral wells = 0, positive control = 100; hit rate 0.3% among 340,000; AID 602342;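 active = mean replicate activation score at least 90 and every replicate individually at or above 90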;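 also: higher luciferase means less miR-122 activity so hits act as miR-122 inhibitors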
# RAD54 inh = inhibitors of human RAD54 branch migration | inhibition, % at 10.4 µM | hit rate 0.14% among 360,000 | RAD54 Holliday junction branch migration, FAM/BHQ fluorescence | Q92698;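 active = mean normalized replicate activity at least 40 and at least half of replicates scoring 40 or more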;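 also: 0% = median of neutral control wells and 100% = median of positive control wells; inhibitors cause a drop in the FAM fluorescence signal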
# An asterisk follows results filed as active; . = not tested or not shown; ! = not active in a repeat; [ ] = dose if it differs, or a comment.
SMILES,NRP1-CendR mod,N-glyco inh,RAD52 anneal inh,FID counter,miR-122 sensor,RAD54 inh
CO[C@@H]1CN(C)C(=O)c2cc(NC(=O)c3ccccc3)ccc2OC[C@@H](C)N(C(C)=O)C[C@H]1C,.,.,2,.,-21[16.7 µM],-6
CO[C@H]1CN(C)C(=O)c2ccc(NS(=O)(=O)c3ccccc3)cc2OC[C@H](C)N(C(=O)NC(C)C)C[C@H]1C,.,.,-3,.,2[16.7 µM],-3
COc1ccc(NC(=O)Nc2ccc3c(c2)C(=O)N([C@H](C)CO)C[C@@H](C)[C@H](CN(C)S(C)(=O)=O)OCCCC[C@@H](C)O3)cc1,.,.,4,.,6[16.7 µM],-1
Cc1nc2c(OCCC3CCCCC3)cccn2c1N(C)C(=O)CCC1CCCC1,26*,-4,-21,.,-8,-10
Cn1c(=O)[nH]c(=O)c2c1nc(N(CCO)Cc1ccccc1)n2CCCc1ccccc1,2,41*,2,-39,8,-7
COc1ccc(NC(=O)c2ccco2)cn1,26*,2,-117,1,9,-18
CC(O)(c1cccnc1)c1nc(/C=C/c2ccccc2)cs1 (configuration not stated),26*,1,-4,.,2,-6
CCCNC(=O)N1CC2(C1)[C@H](c1ccccc1)[C@@H](CO)N2Cc1ccc(F)cc1,.,.,-9,.,.,.
OC(COc1ccc(OCC(O)CN2CCCCC2)cc1)CN1CCCCC1 (configuration not stated),5,-6,4,14,-6,-5
COc1ccc(-c2ccc(C3[C@@H]4CN(Cc5cc(OC)cc(OC)c5)C[C@H]3N4)cc2)cc1 (some centres not stated),.,.,66*,.,.,.
CCC(=O)NC(=S)Nc1ccc(S(=O)(=O)NC(C)=O)cc1,25*,2,.,2,-2,2
c1ccc(CN2CCC(N3CCC(N4CCCCCC4)CC3)CC2)cc1,2,-4,12,14,.,-3
Cc1ccc(-c2csc(NC(=O)C[n+]3cc(-c4ccc(C)cc4)n4c3CCC4)n2)cc1,14,2,26,26,.,.
Cc1noc(C)c1S(=O)(=O)N(C)C[C@@H]1OCCCC[C@H](C)Oc2ccc(NC(=O)NC3CCCCC3)cc2C(=O)N([C@H](C)CO)C[C@@H]1C,.,.,-14,.,-10[16.7 µM],-5
COc1ccc(NC(=O)Nc2ccc3c(c2)C(=O)N([C@@H](C)CO)C[C@H](C)[C@H](CN(C)Cc2ccc(C(F)(F)F)cc2)O3)cc1,.,.,3,.,150*[16.7 µM],-3
COc1ccc2c3c(n(C)c2c1)[C@@H](CO)N(Cc1ccc(F)cc1)CC31CN(CC2CC2)C1,.,.,16,.,.,.
CO[C@H]1CN(C)C(=O)c2ccc(NC(=O)Nc3cc(Cl)cc(Cl)c3)cc2OC[C@H](C)NC[C@H]1C,.,.,54*,.,.,5
COc1ccc2nc(N(CCN(C)C)C(=O)c3ccc4c(c3)OCCO4)sc2c1,3,-2,16,12,-3,5
C[C@@H]1CN([C@@H](C)CO)C(=O)c2cccc(NS(=O)(=O)c3ccc(Cl)cc3)c2O[C@@H]1CN(C)S(=O)(=O)c1ccc(F)cc1,.,.,.,.,1[16.7 µM],.
COc1ccc([C@H]2[C@H]3C=CC[C@@H](C)[C@@H]3C(=O)N2Cc2ccccc2)cc1Cl,28*,-2,-6,.,7,-2
COc1ccc(C(=O)Nc2ccc(C(=O)OCC(=O)c3cccc4ccccc34)cc2)cc1,32*,2,-18,1,-3,5
COc1ccc(NC(=O)Nc2ccc3c(c2)C(=O)N([C@@H](C)CO)C[C@@H](C)[C@@H](CN(C)C(=O)Nc2ccccc2)OCCCC[C@@H](C)O3)cc1,.,.,18,.,-1[16.7 µM],4
Cc1cc(=O)n2nc(N3CCC(C(=O)N4CCN(C)CC4)CC3)sc2n1,10,0,.,-3,-7,3
Cc1ccc(-c2cccc(C3CC=CC4C3C(=O)N(Cc3ccccc3)C4c3cc(C)ccc3F)c2)cc1 (configuration not stated),30*,0,-20,.,2,-5
N#CC(c1ccc([N+](=O)[O-])cc1)C(CC(=O)c1ccccc1)c1ccccc1 (configuration not stated),28*,-6,-4,.,5,4
CO[C@@H]1CN(C)C(=O)c2ccc(NC(=O)C3CCC3)cc2OC[C@@H](C)N(CC2CCCCC2)C[C@H]1C,.,.,19,.,.,.
COc1ccc(S(=O)(=O)NC2CC3CCC2C3)cc1Cl (configuration not stated),3,0,-15,-12,108*,-11
O=C(Nc1ccc(Cl)cc1)N1[C@@H]2CNC[C@H]1C2c1ccc(/C=C/c2ccccc2)cc1 (some centres not stated),.,.,67*!,.,.,.
Cc1cc(-c2ccc(F)cc2)nc2cc(C(N)=O)nn12,26*,-1,.,-8,0,.
